# Bioassay records deposited in PubChem BioAssay by National Center for Advancing Translational Sciences (NCATS).
# HP1b binding inh: HP1-beta chromodomain-methylated histone interaction inhibition | Potency, µM (top dose mostly 114 µM), inactives show top-dose activity change, negative = inhibition, hits mostly inhibitors | 0.56% of 390,000 active | AlphaScreen HP1-beta / biotin-H3K9me3 peptide binding; note: nearly all actives have a fitted effect of over 70% in size
# Target sequence (P83916 whole entry, looked up): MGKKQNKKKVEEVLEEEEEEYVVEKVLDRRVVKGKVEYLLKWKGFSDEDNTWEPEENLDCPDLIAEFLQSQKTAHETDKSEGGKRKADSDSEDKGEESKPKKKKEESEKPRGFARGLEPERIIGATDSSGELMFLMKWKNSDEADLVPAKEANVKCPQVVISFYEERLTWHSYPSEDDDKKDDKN
#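 HP1-beta protein (50 nM final) preincubated 30 min at room temperature with biotinylated H3(1-18)K9me3 peptide (50 nM) in PBS pH 7.4, 0.01% Tween-20, then compound added for 30 min. AlphaScreen streptavidin donor/nickel chelate acceptor beads (10 ug/mL final), 30 min dark, luminescence read.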
# 12-LOX inh: blocks human arachidonate 12S-lipoxygenase | P18054 | purified 12hLO, xylenol orange hydroperoxide absorbance | Potency, µM (doses to about 108 µM), for inactives: at the top dose activity change, negative = inhibition, hits mostly inhibitors | 1.1% of 580,000 active | AID 1671190; note: % is set by controls: 0 for no effect and ±100 for the full control effect
#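 Hydroperoxide product was detected by ferrous iron/xylenol orange as the 573 to 405 nm absorbance ratio. Arachidonic acid at 40 uM (final) was turned over for 30 min at room temperature by 150 nM human 12hLO, pH 7.0 Hepes buffer, after 15 min compound preincubation.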
# JMJD2A Tudor inh: blocks the human JMJD2A Tudor domain | Potency, µM (titrated, usually from 114 µM), for the others: at the top dose activity change, negative = inhibition, hits mostly inhibitors | O75164 | 4.4% of 390,000 active | AlphaScreen JMJD2A-Tudor / H3K4me3 peptide binding; note: % is set by controls: 0 for no effect and ±100 for the full control effect; nearly all actives have a fitted effect of over 50% in size
# Sfp inh: inhibitors of Bacillus subtilis Sfp phosphopantetheinyl transferase | Q9F4F7 | AID 1490 | Biochemical Sfp PPTase activity, qHTS | 3.5% of 310,000 active | Potency, µM, inactives show largest response in the series, negative = inhibition, most hits filed as inhibitors;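 note: the enzyme is Sfp with the accession as filed and its product quenches rhodamine fluorescence; 0% = enzyme reaction without inhibitor and -100% = no enzyme wells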
#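 Buffer: 50 mM Hepes-Na pH 7.6, 10 mM MgCl2, 0.01% Nonidet P-40, 0.01% BSA. Enzyme 15 nM, pre-exposed to compound 15 min; substrates then added and fluorescence change tracked over 30 min.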
# G9a block: G9a (human) methyltransferase inhibition; G9a H3K9 monomethylation, AlphaScreen, 2 h; Potency, µM (titrated, usually from 102 µM), without a hit: at the top dose activity, negative = inhibition, most hits filed as inhibitors; 8.8% of 350,000 active; note: % is set by controls: 0 for no effect and ±100 for the full control effect; nearly all actives have a fitted effect of over 75% in size
# Target sequence (Q96KQ7 913-1193 limits assumed): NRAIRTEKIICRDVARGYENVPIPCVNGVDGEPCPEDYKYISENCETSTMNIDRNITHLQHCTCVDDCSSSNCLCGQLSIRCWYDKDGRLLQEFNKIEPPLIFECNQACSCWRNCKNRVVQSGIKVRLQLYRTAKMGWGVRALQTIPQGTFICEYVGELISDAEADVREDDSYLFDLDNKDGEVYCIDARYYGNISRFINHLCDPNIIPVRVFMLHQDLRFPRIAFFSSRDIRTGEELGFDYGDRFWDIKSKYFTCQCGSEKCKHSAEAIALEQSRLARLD
#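 Signal arises when biotinylated H3K9 peptide, once monomethylated, bridges streptavidin donor and antibody-captured acceptor beads. Enzyme at 20 nM was preincubated 15 min with test compounds; peptide 500 nM and SAM 20 uM then reacted for 2 h.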
# BAZ2B inh: inhibitors of human BAZ2B bromodomain. AlphaScreen BAZ2B-H3K14Ac peptide displacement. Potency, µM (top dose mostly 114 µM), without a hit: top-dose activity change, negative = inhibition, hits mostly inhibitors. 4.4% of 360,000 active; note: % is set by controls: 0 for no effect and ±100 for the full control effect; nearly all actives have a fitted effect of over 60% in size
#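 AlphaScreen displacement: compounds (up to 110uM) incubated 30 min at room temperature with a preformed 50 nM BAZ2B/50 nM biotinylated H3K14Ac peptide complex in PBS pH 7.4 with Tween-20. Donor and acceptor beads at 10 ug/mL final added, 20 min light-protected before reading.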
# * marks the source's active call; other numbers are inactive results; ? = inconclusive; / = no result given; ! = not confirmed by another sample; [ ] = remark or other dose. Only some compounds are listed: those with a hit (about 8.7% of all), similar ones and a draw of the others. Calls come from the whole dose curve; as a rule, active = well fitted curve in the direction sought with a large enough effect; inconclusive = small, poorly fitted or top-dose-only effect, or another doubt; inactive = no such curve, though single readings can be large; an effect the other way counts as inactive or inconclusive. Potency is the fitted concentration of half-maximal effect.
SMILES,HP1b binding inh,12-LOX inh,JMJD2A Tudor inh,Sfp inh,G9a block,BAZ2B inh
O=C(NCCc1ccccc1)C1(c2ccccc2)CCCC1,40%,-2%,3%,11%,29%[0.501 µM],-37%
C=CCOc1c(OC)cc(/C=N/Nc2cccc(C(=O)O)c2)c(Br)c1Br,?,?,56µM*,-4%,10µM*,40µM*
Cc1ccc(S(=O)(=O)CNC(=O)c2ccccc2)cc1,66%,-7%,1%,10%,?,-34%
NC(=O)COc1ccc(C(=O)N[C@@H]2CNCCC[C@H]2O)cc1,/,77%[176 µM],/,/,/,/
Cc1noc(NS(=O)(=O)c2ccc(N/C=C/C(=O)c3ccc4c(c3)OCO4)cc2)c1C,12%,-10%,-21%,-3%,79µM*,?
O=C1Cc2cc(S(=O)(=O)Nc3ccc(N4CCOCC4)cc3)ccc2N1,-1%,39%,-18%,/,/,/
CCOC(=O)/C=C/C(=O)N1CCN(C(=O)/C=C/C(=O)OCC)CC1,42%,0%,-3%,8%,56µM*,-8%
O=C(O)Cc1ccc(N=Cc2c(O)ccc3ccccc23)cc1,-9%,-17%,-26%,2%,1.6µM*,-29%
O=C(NCc1ccco1)C1CCN(C(=O)c2ncn3c2COC(c2ccccc2)C3)CC1 (centres undefined),/,21%,/,/,/,/
CCN1C(=O)N/C(=C/c2ccc(C)o2)C1=O,17%,-11%,-31%,-97%,?,-35%
Nc1cccc(C2=Nc3cccc4cccc(c34)N2)c1,20%,-6%,-3%,16%,25µM*,-6%
Cc1ccc(Cl)cc1Nc1nc(-c2sc(NC(=O)c3ccco3)nc2C)cs1,23%,-26%,?,8%,?,?
CCN(Cc1ccncc1)C(=S)NCc1ccccc1,7%,41%,-2%,-6%,50µM*,-2%
Nc1nc(SCc2cccc([N+](=O)[O-])c2)n[nH]1,19%,0%,-8%,11%,-7%,0%
O=C(NN1C(=O)/C(=C/c2ccc(O)c([N+](=O)[O-])c2)SC1=S)c1ccccc1Cl,?,?,?,-9%,14µM*,35µM*
CN1CCN(C(=S)c2ccc(-c3cc(Cl)ccc3Cl)o2)CC1,?,?,35µM*,?,32µM*,28µM*
CCN1C(=O)/C(=C2\SC(=S)N(CCCOC)C2=O)c2ccccc21,?,-6%,?,13%,-2%[12.7 µM],?
O=C(c1cc2cc(Cl)ccc2[nH]1)N1CCc2ccccc2C1,60%,-21%,25%,1%,50µM*,-18%[57.1 µM]
CC(C)c1nnc(NC(=O)C2CCN(C(=O)c3ccco3)CC2)s1,-4%,?,-3%,-25%,32µM*,2%
CNC(=O)[C@H]1C[C@H](Oc2ccccc2)CN1C(=O)CCc1nc2ccccc2s1,/,29%,/,/,/,/
Cc1nnc(SCc2c(Cl)cccc2[N+](=O)[O-])s1,42%,0%,-2%,22%,?,-24%
CCOC(=O)c1c(=O)n(O)c2ccc(C)cc2[n+]1[O-],-1%,?,89µM*,-10%,50µM*,?
CCCCN(CCCNC(=O)c1c(C)cc(=O)oc1C)c1ccccc1,?,-2%,50µM*,12%,50µM*,45µM*
CC(/C=C1\SC(=S)N(NC(=O)c2cccc(O)c2)C1=O)=C\c1ccccc1,?,-16%,22µM*,?,8.9µM*,11µM*
COc1ccc(-c2noc([C@@H]3C[C@@H](O)CN3C(C)C)n2)cc1,/,-15%[176 µM],/,/,/,/
CS(=O)(=O)C1=NSC2=NC(=O)/C(=C\c3cccn3-c3ccc(Cl)cc3)C(=N)N21,?,?,45µM*,?,45µM*,40µM*
CCCN(CCC)C(=O)c1ccc2c(c1)S(=O)(=O)c1ccccc1C2=O,4%,6%,?,15%,79µM*,-33%
